Where “and” joins values, the source holds several entries; their conditions need not be identical. Equal values may be shown once. The campaign covered roughly 300,000 compounds. About 37,000 (12%) were called active. No stated cut-off is given here; in the data, active means max response mostly above about 13% (no sharp cut-off); inactive means mostly below about 14%. Many of the other results were omitted from the sample, so actives are more common in it than they were.
Test: Cycloheximide Counterscreen for Small Molecule Inhibitors of Shiga Toxin; further: read at 38.3 µM for the half of the compounds with a filed dose; 0% is about no effect
Settings: cell reporter, cycloheximide protein synthesis inhibition counterscreen; stronger effect = higher value

Row | Structure (SMILES) | max response
1 | CC(c1ccco1)N(C(=O)COc1ccccc1[N+](=O)[O-])c1ccccn1 (configuration not stated) | 20.7% (inactive)
2 | Cc1noc(C)c1CCC(=O)N1CCCC(CO)(Cc2ccccc2)C1 (configuration not stated) | 30.9% (active)
3 | Cc1c(CNCCc2ccccc2)c(C(=O)O)c(C)n1-c1ccccc1 | 12.6% (active)
4 | O=C(COc1ccc(Cl)cc1Cl)NCCCNC(=O)c1cnccn1 | -1.68% (inactive)
5 | CC(=O)c1cc2c(cc1NC(=O)Cn1nc(-c3ccc(F)cc3)ccc1=O)OCO2 | 0.865% (inactive)
6 | CCCCC(O)(CCCC)C(=O)NN(C(=O)CCl)c1ccccc1 | 4.18% (inactive)
7 | Cc1ccc(NC(=O)c2cccnc2C(=O)Nc2ccc(C)cc2)cc1 | -2.58% (inactive)
8 | COc1ccc(C2=NN(C(=O)c3cccnc3)C(c3ccccc3)C2)cc1 (configuration not stated) | -5.54% (inactive)
9 | COC(=O)CCCC1=CC2=C(c3ccccc3)C(=O)C(C)(OC(=O)C3CCCC3)C(=O)C2=CN1c1ccc(OC)cc1 (configuration not stated) | -2.86% (inactive)
10 | C[C@H](NC(=O)C1CC(=O)N(c2ccc3c(c2)OCO3)C1)C(=O)NCc1ccco1 (some centres not stated) | 1.48% (inactive)
11 | CCOC(=O)c1cc(C)nc(S(C)(=O)=O)c1C#N | 24.3% (active)
12 | COc1cccc(NC(=S)N(Cc2ccc(C)cc2)Cc2ccccn2)c1 | 0.648% (inactive)
13 | COc1ccc(C(=O)Nc2ccc(C3(C#N)CCCC3)cc2)cc1OC | 20.7% (active)
14 | Cc1ccn(-c2cccc(-n3ccc(C)n3)n2)n1 | 91.1% (active)
15 | CN(CC1CCCN(CCc2cccc(C(F)(F)F)c2)C1)C(=O)c1ccc2nc[nH]c2c1 (configuration not stated) | 7.92% (inactive)
16 | Cc1ccc(-c2nc(C)sc2CC(=O)O)cc1 | -1.04% (inactive)
17 | CCN(CC)S(=O)(=O)c1ccc(N(C)Cc2cccc(OC)c2OC)nc1 | 10.4% (inactive)
18 | CCn1ccnc1CN(C)C(=O)c1cc(COc2ccc(Cl)cc2OC)on1 | 39.1% (active)
19 | O=[N+]([O-])c1ccccc1Nc1ccc(O)cc1 | -1.56% (inactive)
20 | O=C(CCS(=O)(=O)c1cccc2nsnc12)N1CCN(c2ccccc2F)CC1 | 6.58% (inactive)
21 | FC(F)(F)c1cccc(NC(=S)Nc2cccc(Cl)c2)c1 | -2.33% (inactive)
22 | CCCCNC(=O)c1ccccc1NC(=O)C1=C(C)OCCS1 | 1.86% (inactive)
23 | NC(=O)CN1CCCC1c1ccc2c(c1)OCCO2 (configuration not stated) | 10.4% (inactive)

Row | Structure (SMILES) | max response
24 | Cc1nc2c(c(=O)n1Cc1ccco1)c1nc3ccccc3nc1n2Cc1ccccc1 | -2.66% (inactive)
25 | COc1ccc(C2=NN(c3nc4ccccc4s3)C(=O)C2)cc1 | 25.8% (active)
26 | Cc1ccc2c(c1)N(CC(=O)NCC1CCCO1)C(=O)CO2 (configuration not stated) | -1.04% (inactive)
27 | O=c1ccnc(Nc2ccc(Cl)cc2)[nH]1 | 1.06% (inactive)
28 | COc1ccc(OCc2n[nH]c(=S)n2N)cc1 | 5.41% (inactive)
29 | Cc1cc(/C=N/NC(=O)c2cccnc2)c(C)n1CC(C)C | 42.1% (active)
30 | O=C(COc1ccc2c3c(c(=O)oc2c1)CCC3)NC1CCCCC1 | 1.97% (inactive)
31 | COc1ccccc1-n1c(C)nc2cc(C(=O)NCc3ccc4c(c3)OCO4)ccc21 | 5.54% (inactive)
32 | O=C(O)CCn1c(Cc2ccccc2)nc2ccccc21 | -1.08% (inactive)
33 | CC(C)OC(=O)c1c(NC(=O)c2ccco2)sc2c1CCCC2 | -0.728% (inactive)
34 | CCOC(=O)c1c(Cc2ccc(Cl)cc2)c[nH]c1C | 26.8% (active)
35 | O=C(Oc1ccc2c(c1)CCC2)N1CCOCC1 | 53.5% (active)
36 | CC(C)CC(=O)N/C(N)=N/c1nc2ccccc2s1 | 44.8% (active)
37 | COc1cccc(/C=C2\C=C(c3ccc(C)cc3)OC2=O)c1OC(C)=O | 1.6% (inactive)
38 | CN(c1ccccc1)S(=O)(=O)c1ccc(C(=O)NCCc2ccccc2)cc1 | 11.2% (inactive)
39 | CCCCCC(=O)Nc1ccc(C(=O)N/N=C/c2ccc([N+](=O)[O-])cc2)cc1 | -2.53% (inactive)
40 | CN(CC(=O)NCc1ccc(Cl)cc1)S(=O)(=O)c1cccs1 | 10.2% (active)
41 | CC(C)c1ccc(/C=C/C(=O)NNC(=O)c2cccnc2)cc1 | 10.9% (inactive)
42 | CCc1ccc(OCC(=O)NCC(c2ccc(Cl)cc2)N2CCCCC2)cc1 (configuration not stated) | -2.84% (inactive)
43 | COc1ccccc1N1CCC(N2CCN(CC(C)(C)C)C(CCO)C2)CC1 (configuration not stated) | 1.35% (inactive)
44 | Cc1cc(C)cc(OCC(=O)NC(C)c2ccccc2)c1 (configuration not stated) | 4.02% (inactive)
45 | Nc1nc(SCC(=O)Nc2cc(C(F)(F)F)ccc2Cl)[nH]c(=O)c1NC(=O)c1ccco1 | -2.16% (inactive)
46 | CN(C)c1ccnc(Nc2ccc(F)cc2)c1C#N | -1.37% (inactive)

Row | Structure (SMILES) | max response
47 | Cc1cnc(CN(C)C(=O)CC2C(=O)NCCN2Cc2cccc(F)c2F)[nH]1 (configuration not stated) | 3.11% (inactive)
48 | CCOC(=O)c1c(NC(=O)CCCN2CCOCC2)sc2c1CC(C)(C)OC2 | 12.6% (inactive)
49 | CCc1cccc(NC(=S)N(CCN(C)C)C2CCN(C(C)C)CC2)c1 | -3.94% (inactive)
50 | O=C(CCS(=O)(=O)c1ccc(Br)cc1)NCCc1ccc(Cl)cc1 | -3.3% (inactive)
51 | CCC(C)c1ccc(NC(=S)N2CCCC2)cc1 (configuration not stated) | 35.2% (active)
52 | O=C(NCc1ccco1)c1nn2cccnc2c1Cl | 7.86% (inactive)
53 | C=CCn1c(SCC(=O)NC)nnc1C12CC3CC(CC(C3)C1)C2 | -1.24% (inactive)
54 | O=C(NCCN1CCOCC1)c1ccc2c(c1)ncn2C1CCCC1 | 1.03% (inactive)
55 | COc1cccc(N(CC(=O)NCc2ccccc2)C(=O)CCC(=O)Nc2nccs2)c1 | -5.29% (inactive)
56 | CN(C(=O)CSc1nnc(-c2c[nH]c3ccccc23)o1)C1CCS(=O)(=O)C1 (configuration not stated) | 1.22% (inactive)
57 | COc1ccc(Br)cc1C(=O)NC(=S)Nc1cc(-c2nc3ccccc3[nH]2)ccc1C | 24.4% (inactive)
58 | Cc1ccc(-c2cc(=O)c3ccc(Cl)cc3[nH]2)cc1 | -0.873% (inactive) and 14.9% (inactive)
59 | O=C(c1nnc(-c2ccc(Cl)cc2)o1)C1CCCC1 | 15.5% (active)
60 | CCOC(=O)C(NC(C)=O)C(=O)Nc1ccc(OC)cc1 (configuration not stated) | -2.02% (inactive)
61 | CC(=O)Nc1cccc(OCC(=O)/C=C2\N(C)c3ccccc3C2(C)C)c1 | 17% (inactive)
62 | CC(=O)Nc1ccc(OCC(=O)NCc2ccc(C)cc2)cc1 | 7.82% (inactive)
63 | COCC(=O)Nc1c(C(=O)N2CCCC2)oc2ccccc12 | 9.66% (inactive)
64 | Cc1cc(C)n(-c2nnc(N3CCN(c4ccccc4)CC3)nn2)n1 | 22.1% (active)
65 | CN1CCN(/N=C2/C(=O)Nc3ccc([N+](=O)[O-])cc32)CC1 | 9.26% (inactive)
66 | Cc1cc(CNC(=O)C2CCC(=O)N(CCc3ccc(Cl)cc3)C2)no1 (configuration not stated) | 0.258% (inactive)
67 | CNC(=S)N/N=C1\C2CN3CCN(C2)CC1(c1ccccc1)C3 | 0.185% (inactive)
68 | Cc1ccc(CN(Cc2cccnc2)C(=S)Nc2cc(Cl)ccc2C)cc1 | -1.05% (inactive)
69 | COc1ccc(OC)c(NC(=O)Cc2cccs2)c1 | 5.9% (inactive)

Row | Structure (SMILES) | max response
70 | COc1cccc(OCC(=O)NNC(=O)c2cnccn2)c1 | -1.98% (inactive)
71 | O=C(Cc1cccs1)Nc1nnc(SCc2ccc(F)cc2)s1 | -3.78% (inactive)
72 | CCNC(=O)N1CCCC(C(=O)c2ccc(-c3ccccc3)cc2)C1 (configuration not stated) | 35% (active)
73 | Clc1cccc(N=C2NN=C(c3ccc4c(c3)OCCO4)CS2)c1 | 74.7% (active)
74 | CC(C)CC(=O)NC(=S)Nc1ccc(F)cc1F | 23.2% (active)
75 | COC(=O)CN1C(=O)[C@H]2[C@@H](/C=C/c3ccccc3)N3C(=O)CN(CC4CC4)C(=O)[C@@]3(Cc3ccccc3)[C@H]2C1=O | 0.35% (inactive)
76 | O=C(NC1CCN(Cc2ccccc2)CC1)c1ccccc1F | -5.27% (inactive)
77 | CCO[C@@H]1OC(C(N)=O)=C[C@H](c2ccc(Br)cc2)[C@H]1CCCO | -0.863% (inactive)
78 | O=C1CSC(=S)N1c1ccc(Cl)c(Cl)c1 | 3.61% (inactive)
79 | CSc1ccc(S(=O)(=O)N2CCC(C(=O)NCCc3ccccc3)CC2)cc1 | 0.47% (inactive)
80 | COc1ccccc1-c1nc(SC)n[nH]1 | 23.3% (active)
81 | COc1ccc(OC)c(NC(=O)CSc2nc(-c3ccccc3)cc(=O)[nH]2)c1 | -6.47% (inactive)
82 | Cc1cccc(OCC(=O)Nc2ccc(NC(=O)c3ccco3)c(C)c2)c1 | 6.82% (inactive)
83 | CCC(=O)NC(=S)Nc1ccc(NC(=O)c2ccco2)c(Cl)c1 | 16.5% (inactive)
84 | COCCn1c(SCC(=O)c2[nH]c(C)c(C(C)=O)c2C)nc2ccccc2c1=O | -3.66% (inactive)
85 | COc1ccc(CCNC(=O)C(Sc2ccccn2)c2ccccc2)cc1OC (configuration not stated) | -1.92% (inactive)
86 | COC(=O)C1(C)NC(c2ccccc2OC)C2C(=O)N(c3ccccc3)C(=O)C21 (configuration not stated) | -3.69% (inactive)
87 | COc1ccc(-c2c(-c3ccc(OC)cc3O)nc(C)nc2C(F)(F)F)cc1 | -2.37% (inactive)
88 | CCCOC(=O)c1c(NC(=O)c2cnn3c2NC(c2ccccc2)CC3C(F)(F)F)sc2c1CCCC2 (configuration not stated) | -8.8% (inactive)
89 | C=CCn1c(SCc2ccc(Cl)c(Cl)c2)nnc1C(CO)NC(=O)c1ccc(OC)cc1 (configuration not stated) | 3.34% (inactive)
90 | CC(C)(C)C(=O)NC1CC2CCCC(C1)N2C(=O)Nc1ccccc1F (configuration not stated) | -1.8% (inactive)
91 | CCCN1C2CCCC1CC(NC(=O)NC13CC4CC(CC(C4)C1)C3)C2 (configuration not stated) | 0.762% (inactive)
92 | CCOc1ccc(CN2CCN(Cc3c[nH]c4ccccc34)CC2)cc1 | -0.16% (inactive)
